# Assay outcomes from PubChem.
# A selection: hits, their analogues and other compounds. The true share with any hit is near 1.6%.
# KCNQ2 pot: KCNQ2 (rat) channel potentiation | B-score at 10 µM | CHO-K1 KCNQ2, FluxOR thallium flux fluorescence; active compounds read high | 310,000 tested, 0.54% active | O88943;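 active = fluorescence ratio B-score at least 3 SD of library B-scores, with initial fluorescence B-score within 3 of them, cut at about 5.3 in these data; same plate scores as AID 2156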;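 note: B-score of peak minus minimum over baseline fluorescence ratio after K+ and Tl+ stimulus; positive B-score means potentiation of KCNQ2 with more thallium influx and brighter signal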
# Target sequence (O88943 whole entry, looked up): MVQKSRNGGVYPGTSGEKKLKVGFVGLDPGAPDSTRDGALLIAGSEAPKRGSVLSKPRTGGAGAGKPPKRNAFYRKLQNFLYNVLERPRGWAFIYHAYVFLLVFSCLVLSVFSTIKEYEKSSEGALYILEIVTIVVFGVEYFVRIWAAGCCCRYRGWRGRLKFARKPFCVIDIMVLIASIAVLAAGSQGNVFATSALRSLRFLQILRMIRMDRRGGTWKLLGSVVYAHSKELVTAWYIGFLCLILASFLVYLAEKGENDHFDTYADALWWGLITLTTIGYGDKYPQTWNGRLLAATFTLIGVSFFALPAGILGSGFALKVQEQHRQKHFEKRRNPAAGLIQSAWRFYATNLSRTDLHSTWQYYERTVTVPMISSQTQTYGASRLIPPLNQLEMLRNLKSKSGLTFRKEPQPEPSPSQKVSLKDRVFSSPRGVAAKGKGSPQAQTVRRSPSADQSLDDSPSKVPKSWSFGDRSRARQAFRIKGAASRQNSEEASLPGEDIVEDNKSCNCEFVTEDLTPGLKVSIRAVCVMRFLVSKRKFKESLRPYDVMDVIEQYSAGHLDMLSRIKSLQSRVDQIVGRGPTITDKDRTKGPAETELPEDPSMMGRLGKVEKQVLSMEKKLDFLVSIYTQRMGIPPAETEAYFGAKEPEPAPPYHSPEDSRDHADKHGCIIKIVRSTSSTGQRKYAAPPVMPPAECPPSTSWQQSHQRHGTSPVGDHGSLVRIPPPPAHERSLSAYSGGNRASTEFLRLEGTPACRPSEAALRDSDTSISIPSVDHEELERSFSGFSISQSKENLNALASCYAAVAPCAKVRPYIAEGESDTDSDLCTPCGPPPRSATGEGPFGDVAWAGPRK
# KCNQ2 block: inhibitors of rat KCNQ2 potassium channel. O88943. 310,000 tested, 1.1% active. B-score at 10 µM. CHO-K1 KCNQ2, FluxOR thallium flux, 20 min; active compounds read low;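 active = fluorescence ratio B-score at most minus 3 library SDs, with starting brightness B-score within 2 library SDs, cut at about -5.5 in these data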
# Kir21 confirm: confirmation of mouse Kir2.1 potassium channel inhibitors | shares compounds with KCNQ2 pot | Kir2.1-expressing cells, FluxOR thallium flux fluorescence; active compounds read low | Tl flux remaining, % of negative control (active compounds read low), % at 10 µM | 2,300 tested, 41% active;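 active = Primary-screen hit whose thallium flux fell at least 3 control SD below untreated wells in both duplicates, with normal baseline fluorescence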;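 note: 0% = blank wells without stimulus and 100% = stimulated no-compound controls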
# HEK293 ctr: parental HEK293 activity in Kir2.1 inhibitor counter-screen; AID 2105; parental HEK293 cells, FluxOR thallium flux fluorescence; 0% = unstimulated blank wells; shares compounds with KCNQ2 pot; FluxOR signal as % of negative control (100 = no effect), % at 10 µM; 2,300 tested, 19% active;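 active = dye signal at least 3 control SD above or below untreated wells in both duplicates, raw fluorescence within 3, either direction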;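 note: percent is based on the flux ratio of peak minus minimum fluorescence over baseline F0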
# CHO-K1 Tl ctr: counter-screen for KCNQ2 potentiators: effect in parental CHO-K1 cells | shares compounds with KCNQ2 pot | FluxOR thallium flux fluorescence; zero = vehicle mean+3SD, 100% = vehicle-minus-blank window | activity increase over 3SD of controls, % at 10 µM | 1,200 tested, 43% active | AID 2282;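 active = signal rise of at least 3 SD above the untreated control mean, in both duplicate wells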;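 note: counter screen of KCNQ2 potentiator hits so any rise reflects channel-independent effects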
# KCNQ1 sel pot: tests whether KCNQ2 potentiators also act on human KCNQ1; shares compounds with KCNQ2 pot; CHO KCNQ1 stable, FluxOR thallium flux fluorescence; beyond 3SD, as % of vehicle-control signal; activation over 3SD threshold, % at 10 µM; 1,200 tested, 28% active;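 active = fluorescence ratio rise of at least 3 SD of vehicle wells above their mean, in both replicate wells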;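 note: 0% = vehicle mean plus 3 SD and 100% = vehicle minus unstimulated blank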
# KCNQ2 pot conf: confirmation of rat KCNQ2 potassium channel potentiators; potentiation, less the hit threshold, % at 10 µM; AID 2287; shares compounds with KCNQ2 pot; CHO-KCNQ2 cells, FluxOR thallium flux fluorescence; 1,200 tested, 68% active;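 active = fluorescence ratio rising 3 SD or more over the vehicle control mean in both replicates, plus primary screen hit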;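 note: peak minus minimum thallium fluorescence divided by baseline after K/Tl stimulus; 0% = vehicle mean plus 3 SD and 100% = vehicle minus unstimulated blank difference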
# Kir21 spec: selectivity of KCNQ2 potentiators: effect on mouse Kir2.1. HEK293 Kir2.1, FluxOR thallium flux fluorescence. activity over 3SD threshold, % at 10 µM. 1,200 tested, 2% active. shares compounds with KCNQ2 pot;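 active = fluorescence ratio rise of at least 3 SD above the vehicle-control mean, seen in both replicates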;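 note: 0% = vehicle mean plus 3 SD and 100% = vehicle minus no-stimulus blank window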
# KCNQ2 W236L MoA: rat KCNQ2 W236L mutant potentiation by KCNQ2 potentiators; AID 2558; current increase over 3SD of negative controls (%), active compounds read high, % at 25 µM; 940 tested, 10% active; shares compounds with KCNQ2 pot; CHO KCNQ2-W236L, automated patch clamp current;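 active = current increase at least 3 SD of the untreated controls above them in both duplicate recordings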
# * marks the source's active call; other numbers are inactive results; i = inactive; / = no result shown.
SMILES,KCNQ2 pot,KCNQ2 block,Kir21 confirm,HEK293 ctr,others
CN(C)S(=O)(=O)c1ccc(Cl)c(NC(=O)COC(=O)c2cc(-c3ccccc3)nc3ccccc23)c1,/,i,/,/,
CC(C)CCN1C(=O)c2ccc(C(=O)NCc3ccccn3)cc2C1=O,1.1,i,/,/,
COc1cccc(-c2ccc(NC(=O)C3CCCN(Cc4cnc(C)n4C)C3)cc2)c1 (stereo not drawn),/,i,/,/,
Cc1ccc(-n2cc(CNCCCn3cccn3)c(-c3cccc(C)c3)n2)cc1,/,i,/,/,
CC(C)(C)CN1CCC(Oc2cccc(C(=O)N3CCNC(=O)C3(C)C)c2)CC1,/,i,/,/,
Cc1nc(N2CCN(Cc3ccccc3)CC2)nc2c1C(=O)CC(C)C2 (stereo not drawn),/,i,65%*,i,
CC1Cc2cc(/C=C3/SC(=S)NC3=O)ccc2O1 (stereo not drawn),10*,i,i,145%*,CHO-K1 Tl ctr=-13;KCNQ1 sel pot=-14;KCNQ2 pot conf=7.8*;Kir21 spec=-31;KCNQ2 W236L MoA=4.5%*
Cc1cccc(N(C)S(=O)(=O)c2c(C)[nH]c(C)c2C(=O)N2CCCC2)c1,/,i,/,/,
Clc1cccc(Cl)c1Cn1cnc2c(NCc3ccco3)ncnc21,0.45,i,/,/,
COc1ccc(/C(C)=N/NC(=O)CNC(=O)/C=C\c2ccco2)cc1,/,i,/,/,
CC(C)(C)OC(=O)N[C@@H](COCc1ccccc1)C(=O)N[C@@H](CO)[C@H](O)[C@@H]1C[C@@H]1C(=O)NC1CCCCC1,/,i,/,/,
CC(C)(C)OC(=O)NCCc1nnc(SCc2cccc(Cl)c2)o1,/,i,26%*,i,
CCOC(=O)c1cc(C(C)(C)C)oc1CN,0.39,i,/,/,
CN1C(=O)[C@H](Cc2ccc([N+](=O)[O-])cc2)NC1=S,/,i,/,/,
CC(C)Oc1ccc(S(=O)(=O)N2CCOCC2)cc1NC(=O)CN1C(=O)NC2(CCCC2)C1=O,1.9,i,/,/,
COc1cccc(C(=O)COC(=O)CCC(=O)c2ccccc2)c1,/,i,/,/,
CC1CCN(C(=O)CSc2nc(C(C)C)nc3c2c(=O)n(C)c(=O)n3C)CC1,27*,i,i,i,CHO-K1 Tl ctr=21*;KCNQ1 sel pot=-2;KCNQ2 pot conf=124*;Kir21 spec=-24;KCNQ2 W236L MoA=i
CCCCOC1(c2ccccc2)OC(=O)c2ccccc21 (stereo not drawn),/,i,/,/,
CCOC(=O)Cn1c(=N)n(CCOc2ccc(Br)cc2)c2ccccc21,/,i,36%*,i,
COc1ccc(NC(=O)c2csc(Cc3ccc(Cl)cc3)n2)cc1,/,i,/,/,
Cc1cccc(C)c1NC(=O)c1sccc1SCc1cccc(C(F)(F)F)c1,/,i,/,/,
COC(=O)c1cccc(NS(=O)(=O)c2ccc(OC)c(C(=O)N3CCOCC3)c2)c1C,2.1,i,/,/,
O=C(O)/C=C/C(=O)c1ccc2c(c1)CCc1ccccc1-2,8.6*,i,/,/,CHO-K1 Tl ctr=30*;KCNQ1 sel pot=-7;KCNQ2 pot conf=35*;Kir21 spec=-73;KCNQ2 W236L MoA=i
COc1ccc(NC(=O)c2ccc(Br)o2)cc1,0.29,i,/,/,
CC(CC(=O)NCc1ccc(Cl)cc1)c1ccccc1 (stereo not drawn),5.9*,i,i,i,CHO-K1 Tl ctr=-7;KCNQ1 sel pot=-23;KCNQ2 pot conf=-2;Kir21 spec=-48;KCNQ2 W236L MoA=i
SMILES,KCNQ2 pot,KCNQ2 block,Kir21 confirm,HEK293 ctr,others
Cc1ccc(NC(=S)NNC(=O)C2CC2c2ccc(C)cc2)cc1 (stereo not drawn),/,i,/,/,
COc1ccccc1OCCNc1cc(N2CCCCC2)ccc1[N+](=O)[O-],/,i,/,/,
CC(=O)C1=C(C)NC(SCC(=O)c2ccc(F)cc2)=C(C#N)C1c1ccco1 (stereo not drawn),4.8,i,/,/,
S=C(NCC1CCCO1)N1CCN(c2nc(-c3ccc(Cl)cc3)cs2)CC1 (stereo not drawn),/,i,i,i,
Cc1nn(C)cc1NC(=O)CC12CC3CC(CC(C3)C1)C2,2.1,i,/,/,
CC(NC(=O)C12CC3CC(CC(C3)C1)C2)c1ccc2c(c1)OCCO2 (stereo not drawn),3.9,i,/,/,
COc1ccc(C2CC(c3c(-c4ccccc4)c4cc(Cl)ccc4[nH]c3=O)=NN2S(C)(=O)=O)cc1 (stereo not drawn),0.16,i,/,/,
COc1cc(-c2nnc3n2CCCCC3)cc(OC)c1OC,0.52,i,/,/,
Cc1ccc(C)c(NS(=O)(=O)c2c(C)ccc3nsnc23)c1,/,i,/,/,
Cc1ccc(NC(=O)CC2CCCC2)c(Br)c1,16*,i,i,i,CHO-K1 Tl ctr=-20;KCNQ1 sel pot=-12;KCNQ2 pot conf=52*;Kir21 spec=-25;KCNQ2 W236L MoA=i
S=c1nc(Cc2ccc(Cl)cc2)[nH]c2ccccc12,11*,i,i,158%*,CHO-K1 Tl ctr=-8;KCNQ1 sel pot=-8;KCNQ2 pot conf=6.1*;Kir21 spec=-41;KCNQ2 W236L MoA=i
O=C(CCN1C(=O)[C@@H]2Cc3ccccc3CN2C1=O)N[C@H](C(=O)O)c1ccccc1,0.51,i,/,/,
COc1ccc(S(=O)(=O)CC(=O)c2cc3cc(Br)ccc3oc2=O)cc1,/,i,/,/,
CC(OC(=O)c1ccc2ncsc2c1)C(=O)NC1CCCCC1C (stereo not drawn),/,i,/,/,
Cc1cc(C(C)(C)C)oc1C(=O)N(CC(=O)NC1CCCC1)Cc1ccccc1,/,i,/,/,
Cc1cc(OCC(=O)N2CCC(C(N)=O)CC2)c2c(C)cc(=O)oc2c1,0.04,i,/,/,
CS(=O)(=O)N1CCc2cc(C(=O)Nc3ccc(COCC(F)(F)F)cc3)ccc21,/,i,/,/,
Cc1ccc(NC(=O)c2cc(C(=O)c3cc(Cl)ccc3O)cn(-c3ccc(C)cc3)c2=O)cc1,0.73,i,/,/,
O=C(Oc1ccc(C(=S)N2CCOCC2)cc1)c1ccccc1F,0.17,i,71%*,i,
O=C(c1ccncc1)N(c1ccc2oc3c(c2c1)CCCC3)S(=O)(=O)c1cccc([N+](=O)[O-])c1,/,i,/,/,
COc1cc(-c2csc(N3CCOCC3)n2)cc(OC)c1OC,0.33,i,/,/,
O=C(NC(=S)N1CCCCCC1)c1ccc(Cl)cc1Cl,9.1*,i,i,238%*,CHO-K1 Tl ctr=27*;KCNQ1 sel pot=6.1*;KCNQ2 pot conf=12*;Kir21 spec=-21;KCNQ2 W236L MoA=i
COc1ccc(-c2c(NC(=O)c3ccco3)oc3c(C)cccc3c2=O)cc1,/,i,/,/,
CCN1c2ccccc2-c2nc3ccccc3n2C1c1ccco1 (stereo not drawn),/,i,i,i,
CCCC(C(=O)NC1CCCC1)N(Cc1ccc(OC)cc1)C(=O)c1snc(C(N)=O)c1N (stereo not drawn),/,i,/,/,
CCCN(CCC)S(=O)(=O)c1ccc(Cl)c([N+](=O)[O-])c1,/,i,/,/,
CN(C(=O)COc1ccc(Oc2ccccc2)cc1)C1CCS(=O)(=O)C1 (stereo not drawn),0.57,i,/,/,
O=C(O)CSCC(=O)NCc1cccc(C(F)(F)F)c1,0.01,i,/,/,
Cc1ccc(OCCCN2CCOCC2)cc1,0.58,i,/,/,
Cc1ccc(C(O)(CCN2CCCCC2)c2ccccc2)cc1 (stereo not drawn),/,i,/,/,
